High-throughput results (PubChem)
Nrf2 ARE act – Nrf2 pathway activation; AREc32 ARE-luciferase reporter (MCF7-derived line), luminescence, 24 h; Potency, µM (top dose mostly 46.1 µM), most hits filed as activators; actives 0.31% (n = 410,000); AID 624171; further: nearly all actives have a fitted effect of over 65% in size
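Each well held 1000 AREc32 cells, which were incubated with compound for 24 hr at 37 deg C after overnight attachment, and ARE reporter activity was quantified by firefly luciferase luminescence.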
A549 viability – kills or reduces viability of A549 cells in Nrf2 counter-screen. A549 ARE-Fluc cells, CellTiter-Fluor viability, 18-24 h. Potency, µM (doses to about 46 µM), most hits filed as inhibitors. actives 0.16% (n = 390,000)
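A549 ARE-Fluc cells in 5% FBS OPTI-MEM, 5000 cells/well, rested 2 h then exposed to compounds in concentration-response for 18-24 h at 37 °C. Viability by CellTiter-Fluor fluorescence (Ex 405/Em 525) after 30 min; luciferase luminescence (BugLite, 15 min, RT) read afterwards.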
Pin1 inhibitor – inhibitors of human Pin1. Pin1 FP peptide displacement, HiFluor488, 10 min. Potency, µM (doses to about 115 µM), usual class: inhibitors. actives 0.009% (n = 390,000). AID 504891; active means well fitted inhibition curve with a large enough effect in the polarisation, with a control signal flat, not every such curve was filed as active; inconclusive means small, poorly fitted or top-dose-only effect, or effect the other way, or a change in a side signal; inactive means no such curve, though single readings can be large or run the other way; the % refers to the polarisation
Target sequence (Q13526 whole entry, looked up): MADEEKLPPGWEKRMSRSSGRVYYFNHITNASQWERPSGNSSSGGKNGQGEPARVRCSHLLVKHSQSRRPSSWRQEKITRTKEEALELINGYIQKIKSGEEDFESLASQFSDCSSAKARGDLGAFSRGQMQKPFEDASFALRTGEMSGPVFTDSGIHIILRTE
Nrf2 block – inhibitors of Nrf2 signaling; Potency, µM (doses to about 46 µM), most hits filed as inhibitors; AID 504444; actives 2.1% (n = 360,000); A549 ARE-Fluc reporter, luciferase luminescence, 18-24 h; further: nearly all actives have a fitted effect of over 60% in size
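Concentration-response testing used A549 ARE_Fluc cells at 5000 cells/well. Following an 18-24 h compound incubation, viability was read by fluorescence (Ex 405/Em 525) and luciferase output by luminescence.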
Hits are given with their value; 0 = inactive; ? = inconclusive; - = not tested or not shown; ! = a repeat was not active; [ ] = remark or other dose. This is a sample that favours compounds with a hit; in the whole collection about 2.2% have one here. Unless noted, the call rests on the fitted dose curve; in most records, active means well fitted curve in the direction sought with a large enough effect; inconclusive means small, poorly fitted or top-dose-only effect, or another doubt; inactive means no such curve, though single readings can be large; an effect the other way counts as inactive or inconclusive.

SMILES	Nrf2 ARE act	A549 viability	Pin1 inhibitor	Nrf2 block
CCOC(=O)c1cnn(-c2ccc(OC)cc2)c1C1CCN(C(=O)OC(C)(C)C)CC1	0	0	0	?
Cc1ccc(C(=O)c2coc3cc([N+](=O)[O-])c(O)c([N+](=O)[O-])c23)cc1	0	21µM	?	?
N#C/C(=C/c1ccccc1[N+](=O)[O-])c1nc(C2CC2)cs1	11.2µM	0	0	?
O=c1[nH]c(Sc2ccc([N+](=O)[O-])cc2[N+](=O)[O-])nc2ccccc12	?	0	0	0
O=C(NCCn1cc(SCc2ccccc2)c2ccccc21)c1cccs1	0	0	?	?
O=C(Nc1ccc(OCc2ccccc2Cl)cc1)c1cccnc1	0	0	0	9.2µM
COc1cc(OC)c(NC(=O)c2nn(C)c3c2COc2ccccc2-3)cc1Cl	0	0	0	?
COc1ccc(-c2nc3c(c(=O)[nH]c(=O)n3Cc3ccccc3)n2Cc2ccccc2)cc1	0	0	0	14.6µM
COc1cc(CNCCCO)ccc1OCC(=O)NC(C)(C)C	0	0	0	0
Cc1ccc(CCNC(=O)C2CCCN(S(=O)(=O)c3ccc4c(c3)oc(=O)n4C)C2)cc1 (stereo not drawn)	0	0	0	0
COC(=O)c1sc2cccc(F)c2c1S(=O)(=O)NCc1ccccc1Cl	13µM	0	0	0
CCC1(C)Cc2c(sc3nnn(Cc4ccccc4Cl)c(=O)c23)CO1 (stereo not drawn)	0	0	0	14.6µM
Cn1c(=O)[nH]c(=O)c2c1nc([N+](=O)[O-])n2Cc1ccccc1	?	?	0	23.1µM
CCc1nc2c(cnn2-c2ccc(Cl)cc2)c(=O)n1-c1ccc(OC)c(Cl)c1	0	0	0	?
Cc1ccc(NC(=O)c2ccccc2NS(=O)(=O)c2ccc(Cl)s2)cc1	0	?	0	16µM
CC(=O)Nc1nc(C)nc(-c2ccccc2OC(C)=O)n1	0	0[1.84 µM]	0	0
COc1ccc(S(=O)(=O)N(CC(=O)NC2CC3CCC2C3)c2ccccc2OC)cc1 (stereo not drawn)	0	0	0	0
COc1ccc(-n2ccnc(NCc3cccs3)c2=O)cc1	0	0	0	?
NC(=O)CC(NC(=O)c1ccccc1)c1ccc(N2CCN(c3ccc(F)cc3)CC2)c([N+](=O)[O-])c1 (stereo not drawn)	0	0	0	21µM
CCc1ccc(NC(=O)CCn2c(=O)c3cccn3c3ccccc32)cc1	0	0	?	?
CCN(CCO)c1ccc(Nc2cc(-c3ccc(-c4ccccc4)cc3)ncn2)cc1	0	-	-	-
O=C(CCCc1nc(-c2ccc(Cl)cc2)no1)Nc1cccnc1	0	-	0	10.3µM
COc1ccc(-c2ccc(C)cc2)cc1C1C2C=CCCC2(C)C(=O)N1Cc1ccccc1 (stereo not drawn)	-	0	0	0
CCc1nn2c(=O)cc(N3C(C)CNCC3C)nc2s1 (stereo not drawn)	-	0	0	0
Cc1sc(NC(=O)c2ccco2)c(C(c2cccnc2)N2CCN(CCO)CC2)c1C (stereo not drawn)	0	0	0	0
SMILES	Nrf2 ARE act	A549 viability	Pin1 inhibitor	Nrf2 block
O=C(COc1cccc(NC(=O)c2cccc([N+](=O)[O-])c2)c1)c1ccc(Br)cc1	0	?	0	21µM
CNc1oc(/C=C/c2ccccc2)nc1C#N	2.82µM	0	0	?
COc1ccc(C2CC(c3cccc(F)c3)=NN2c2ccc(S(N)(=O)=O)cc2)cc1 (stereo not drawn)	0	0	?	?
O=C1c2ccccc2C(=O)c2c(NCc3cccnc3)cccc21	0	0	0	0
CCCC(=O)N1CCN(c2ccc(NC(=O)c3cc4ccccc4o3)cc2Cl)CC1	0	?	0	13µM
O=C(NCCc1ccccc1)c1cc(-c2ccccc2)nc2n[nH]c(-c3ccccc3)c12	0	0	0	?
CC(=O)Nc1ccn(C2OC(C(COC(C)=O)NC(=O)C(Cc3ccccc3)NC(=O)OC(C)(C)C)C(OC(C)=O)C2OC(C)=O)c(=O)n1 (stereo not drawn)	-	0	0	0
O=c1cc2oc3cc(O)c(O)cc3c(-c3ccccc3[N+](=O)[O-])c-2cc1O	0	5.17µM	0	3.26µM
CCN(CC)c1cc(C)c2cc(NC(=O)c3ccc(Br)o3)ccc2n1	0	?	0	11.6µM
O=C1C=C(C#Cc2ccc(Oc3ccccc3)cc2)C[C@@H](c2ccc(F)cc2)C1	0	-	-	-
Clc1ccc2[nH]c3c(N4CCC5(CC4)OCCO5)ncnc3c2c1	0	0	0	21µM
O=C1NC(c2ccccc2Br)=N/C1=C\c1ccco1	5.62µM	0	0	0
O=C1c2cccc(NCCCNCCO)c2C(=O)c2cccc(NCCCNCCO)c21	0	18µM	0	?
CC(=O)N1c2ccc(S(=O)(=O)Nc3ccc(C)c(C)c3)cc2CC1C (stereo not drawn)	-	?	0	10.3µM
CCC(C)Nc1nc(-c2cccc(OC)c2O)nc2ccccc12 (stereo not drawn)	0	?	?	21µM
O=C(c1ccccc1F)N1CCN(c2cccc(C(F)(F)F)c2)CC1	0	?	0	18µM
CC(/C=C1\SC(=O)N(CCCC(=O)O)C1=O)=C\c1ccccc1	0	0	0	2.3µM
N#Cc1c(NC(=O)c2ccccc2)sc2c1CCCCC2	0	0	0	?
CC1C(=O)Nc2ccc(S(=O)(=O)Nc3ccccc3Br)cc2NC1=O (stereo not drawn)	0	0	0	16µM!
COc1ccc2sc(N(CCN(C)C)C(=O)/C=C/c3cccs3)nc2c1	10µM	0	0	0
NNC(=O)COc1ccccc1[N+](=O)[O-]	0	0	0	0
Cc1cc(NC(=O)c2cccc(S(=O)(=O)N(C)C)c2)n(-c2ccccn2)n1	0	0	0	26µM
O=C1/C(=C/c2ccco2)CCC1C1CCCC1 (stereo not drawn)	0	0	0	0
O=C1C(NS(=O)(=O)c2cccs2)=C(N2CCN(c3cccc(C(F)(F)F)c3)CC2)C(=O)c2ccccc21	0	?	?	21µM
COc1ccc2[nH]c3c(N4CCC(O)(c5cccc(C(F)(F)F)c5)CC4)ncnc3c2c1	0	?	0	23µM
SMILES	Nrf2 ARE act	A549 viability	Pin1 inhibitor	Nrf2 block
COc1ccc2oc(=O)c(-c3nc(-c4cccs4)no3)cc2c1	0	0	0	?
CNC(=O)c1cccc(NC(=O)C(C)c2ccc3cc(OC)ccc3c2)c1 (stereo not drawn)	0	0	0	0
Cc1oc(-c2ccccc2)nc1CNC(=O)Nc1ccccc1	0	0	0	-
O=C(Nc1cccc(S(=O)(=O)NC2=NCCC2)c1)c1ccc(C(F)(F)F)cc1	0	0	0	18.4µM
CCOC(=O)c1cnc2ccc(OCC)cc2c1Nc1cc(Cl)c(OC)cc1OC	0	0	0	0
Cc1c(Br)cc(F)c([S+](=O)([O-])N2CCN([S+](=O)([O-])c3ccc4c(c3)OCCO4)CC2)c1F	-	0	0	0
O=C(NC(=S)Nc1cccc(Cl)c1N1CCCCC1)c1ccco1	0	0	0	?
